Screens (PubChem)
Sfp PPTase inh: blocks B. subtilis Sfp PPTase activity. Q9F4F7. Biochemical Sfp PPTase activity, qHTS. Potency, µM, hits mostly inhibitors. 3.5% of 310,000 active. AID 1490;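 further: the enzyme is Sfp with the accession as filed and its product quenches rhodamine fluorescence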
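Buffer: 50 mM Hepes-Na pH 7.6, 10 mM MgCl2, 0.01% Nonidet P-40, 0.01% BSA. Enzyme 15 nM, pre-exposed to compound 15 min; substrates then added and fluorescence change tracked over 30 min.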
HP1b chromo inh: HP1-beta chromodomain-methylated histone interaction inhibition; P83916; AlphaScreen HP1-beta / biotin-H3K9me3 peptide binding; Potency, µM (titrated, usually from 114 µM), usual class: inhibitors; 0.56% of 390,000 active; AID 540317; further: nearly all actives have a fitted effect of over 70% in size
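HP1-beta protein (50 nM final) preincubated 30 min at room temperature with biotinylated H3(1-18)K9me3 peptide (50 nM) in PBS pH 7.4, 0.01% Tween-20, then compound added for 30 min. AlphaScreen streptavidin donor/nickel chelate acceptor beads (10 ug/mL final), 30 min dark, luminescence read.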
G9a block: blocks human histone lysine methyltransferase G9a. G9a H3K9 monomethylation, AlphaScreen, 2 h. Potency, µM (top dose mostly 102 µM), usual class: inhibitors. 8.8% of 350,000 active. AID 504332; further: nearly all actives have a fitted effect of over 75% in size
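G9a (20 nM) was preincubated 15 min with compound, then reacted 2 h at room temperature with 500 nM biotin-H3K9 peptide and 20 µM SAM. Monomethyl-H3K9 detected by AlphaScreen using anti-H3K9me1 antibody.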
L3MBTL1 inh: L3MBTL1 (human) inhibition; Q9Y468; AlphaScreen L3MBTL1–H3K9me1 peptide binding; Potency, µM (highest dose often 57.1 µM), hits mostly inhibitors; 0.66% of 230,000 active; AID 485360; further: nearly all actives have a fitted effect of over 60% in size
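Displacement of a biotinylated histone H3(1-15) peptide monomethylated at Lys9 (75 nM) from L3MBTL1 (50 nM) was measured by AlphaScreen after a 30 min room-temperature compound incubation; cefsulodin titration served as intraplate control.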
BAZ2B inh: blocks human BAZ2B. Q9UIF8. AlphaScreen BAZ2B-H3K14Ac peptide displacement. Potency, µM (series often up to 114 µM), hits mostly inhibitors. 4.4% of 360,000 active. AID 504333; further: nearly all actives have a fitted effect of over 60% in size
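Protein-peptide AlphaScreen: BAZ2B 50 nM, b-H3K14Ac 50 nM, 1x PBS pH 7.4 + 0.01% Tween-20. Preincubation 30 min RT; cpd 30 min RT (top 110 uM); beads 20 min RT, light-protected.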
JMJD2A Tudor inh: JMJD2A Tudor domain (human) inhibition | Potency, µM (doses to about 114 µM), actives largely listed as inhibitors | 4.4% of 390,000 active | AlphaScreen JMJD2A-Tudor / H3K4me3 peptide binding | O75164; further: nearly all actives have a fitted effect of over 50% in size
Target sequence (O75164 whole entry, looked up, the tested form may be a part): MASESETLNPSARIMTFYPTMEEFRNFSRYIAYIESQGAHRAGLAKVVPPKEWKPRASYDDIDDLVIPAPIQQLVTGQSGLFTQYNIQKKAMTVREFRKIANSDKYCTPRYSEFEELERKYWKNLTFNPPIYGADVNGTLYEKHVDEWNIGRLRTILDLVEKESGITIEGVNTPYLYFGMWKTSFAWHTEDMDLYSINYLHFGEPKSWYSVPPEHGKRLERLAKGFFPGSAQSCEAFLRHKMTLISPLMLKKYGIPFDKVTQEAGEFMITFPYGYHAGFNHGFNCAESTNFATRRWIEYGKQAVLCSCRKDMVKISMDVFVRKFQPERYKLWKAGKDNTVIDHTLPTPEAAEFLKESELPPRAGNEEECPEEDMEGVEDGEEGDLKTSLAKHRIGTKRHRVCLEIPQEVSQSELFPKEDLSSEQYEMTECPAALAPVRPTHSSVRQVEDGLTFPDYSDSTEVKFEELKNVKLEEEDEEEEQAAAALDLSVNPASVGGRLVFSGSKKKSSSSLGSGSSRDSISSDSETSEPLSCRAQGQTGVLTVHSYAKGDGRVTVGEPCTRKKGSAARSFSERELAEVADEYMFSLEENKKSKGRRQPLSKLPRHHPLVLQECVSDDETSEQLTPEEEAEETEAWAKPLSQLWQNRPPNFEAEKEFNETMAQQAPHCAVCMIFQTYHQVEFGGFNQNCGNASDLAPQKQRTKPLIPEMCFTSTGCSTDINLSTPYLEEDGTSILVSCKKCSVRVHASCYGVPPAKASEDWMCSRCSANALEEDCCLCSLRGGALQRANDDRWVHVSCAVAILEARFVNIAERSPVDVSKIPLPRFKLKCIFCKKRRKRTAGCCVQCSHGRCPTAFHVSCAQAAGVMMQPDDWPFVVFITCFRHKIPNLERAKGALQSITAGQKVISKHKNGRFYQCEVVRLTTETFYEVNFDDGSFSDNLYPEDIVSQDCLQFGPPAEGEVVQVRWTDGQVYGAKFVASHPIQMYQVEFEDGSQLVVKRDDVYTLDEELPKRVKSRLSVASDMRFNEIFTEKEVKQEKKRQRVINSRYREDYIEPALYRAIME
Hits are given with their value; – = inactive; ? = inconclusive; · = not tested or not shown; ! = a repeat was not active; [ ] = dose if it differs, or a comment. A selection: hits, their analogues and other compounds. The true share with any hit is near 12%. The call rests on the fitted dose curve; in most records, active means well fitted curve in the direction sought with a large enough effect; inconclusive means small, poorly fitted or top-dose-only effect, or another doubt; inactive means no such curve, though single readings can be large; an effect the other way counts as inactive or inconclusive.

SMILES	Sfp PPTase inh	HP1b chromo inh	G9a block	L3MBTL1 inh	BAZ2B inh	JMJD2A Tudor inh
O=c1[nH]c(SCc2n[nH]c(=S)n2-c2ccccc2)nc2ccccc12	–	–	?	·	–	7.9µM
COc1cc(CNCCc2ccc3c(c2)OCO3)ccc1O	–	–	–[0.501 µM]	–[2.29 µM]	–	–
Cc1ccc(-n2nc(C)c3c2NC(=O)CSC3c2ccc3c(c2)OCO3)cc1 (centres undefined)	56µM	?	?	–	·	?
O=S1OCC2C(CO1)C1(Cl)C(Cl)=C(Cl)C2(Cl)C1(Cl)Cl (centres undefined)	–	·	·	·	·	·
CC(C)C[C@H](NC(=O)[C@H](CC(C)C)NC(=O)[C@H](Cc1ccccc1)NC(=O)[C@@H](N)Cc1ccc(O)cc1)C(=O)N[C@@H](CCCN=C(N)N)C(=O)N[C@@H](CC(N)=O)C(=O)N1CCC[C@H]1C(=O)O	–	·	·	·	·	·
CC[C@H](C)/C=C(C)/C=C/C1=CC2=C(Cl)C(=O)[C@](C)(OC(C)=O)C(=O)C2=CO1	·	?	·	–	·	79µM
Oc1c(Br)cc(Br)cc1CN1CCN(Cc2ccccc2)CC1	–	–	45µM	·	79µM	20µM
CCn1c(P(C)(=O)O)nc2ccccc21	–	–	–	–	–	?
CCc1ccc(-n2c(O)c(/C=N/N3CCCCC3c3cccnc3)c(=O)[nH]c2=O)cc1 (centres undefined)	–	–	–	–	–	–
Cc1ccccc1-c1ccc2n1Cc1cnnn1-c1ccccc1-2	·	?	·	·	·	50µM
CCOc1cc(CNCCc2ccccc2F)ccc1OC	–	–	8.9µM	·	40µM	45µM
COc1ccccc1N1C(=O)NC(=O)/C(=C\c2cnn(-c3ccccc3)c2)C1=O	32µM	–	8.9µM	–	–	?
c1ccc(N2CCCC3(CCNCC3)C2)nc1	–	·	–[12.7 µM]	·	·	·
Cc1ccc(-n2nc3ccc(NC(=O)COc4ccccc4C)cc3n2)cc1	·	–	–	·	–	–
COc1ccc(-c2nn(-c3ccccc3)cc2C(=O)N2c3ccc(C)cc3C3CN(C)CCC32)cc1 (centres undefined)	–	–	?	–	?	–
CCC(=Nc1cccc(C(F)(F)F)c1)c1c(O)n(C)c(=O)n(C)c1=O	–	–	·	–	–	–
COc1ccc(OCC#CCN2CCNCC2)cc1	?	?	8.91µM	–	31.6µM	6.31µM
CCn1c(NN=O)nc2ccccc21	50µM	–	?	?	56µM	89µM
Clc1ccc(CC[C@H](Cn2ccnc2)Sc2c(Cl)cccc2Cl)cc1	?	·	–[21.5 µM]	·	·	·
Nc1ccc2c(c1)Cc1cc([N+](=O)[O-])ccc1-2	–	–	50.1µM	–	–	–
COC(=O)[C@@H]1C[C@H]2CC[C@H](O)C[C@H]2N1CC1CC1	–	·	·	·	·	·
Cc1nn(C)c(C)c1P(=S)(c1c(C)nn(C)c1C)N(C)C	–	–	14µM	–	–	–
COC(=O)[C@@]1(Cc2ccccc2)[C@H]2c3cc(C(=O)N(C)C)[nH]c3C[C@H]2CN1C(=O)c1ccccc1	–	·	·	·	·	·
N[C@H](CP(=O)(O)O)C(=O)O	–	·	·	·	·	·
O=C1/C(=C\c2cc3c(cc2Br)OCO3)N2CCC1CC2	?	–	45µM	–	–	–
SMILES	Sfp PPTase inh	HP1b chromo inh	G9a block	L3MBTL1 inh	BAZ2B inh	JMJD2A Tudor inh
CCCOc1ccc(C(=O)NC(=S)N2C[C@H]3C[C@H](C2)c2cccc(=O)n2C3)cc1	45µM	–	11µM	–	–	?
C[C@H](CCC(=O)O)[C@H]1CC[C@@H]2[C@H]3CC[C@H]4C[C@H](O)CC[C@]4(C)[C@@H]3CC[C@@]21C	–	·	–	·	·	·
CC1CCN(CC(=O)c2ccccc2Cl)CC1	–	–	?	–	–	?
CC1(C)C(O)CC(=O)[C@]2(C)C1CC(=O)[C@]1(C)C2CC[C@@]2(C)C(c3ccoc3)OC(=O)C3O[C@@]321 (some centres undefined)	–	·	–[2.33 µM]	·	·	·
CC(C)c1cccc(O)c(=O)c1	56µM!	–	11µM!	–	56µM	–
Cc1[nH]n(-c2ccccc2)c(=O)c1C(c1cccc([N+](=O)[O-])c1O)c1c(C)[nH]n(-c2ccccc2)c1=O	–	?	45µM	–	32µM	50µM
CC/C(=N\Nc1ccccc1)c1c(O)n(-c2ccccc2)c(=O)[nH]c1=O	–	–	40µM	–	–	–
O=C(COc1ccccc1)NCCc1cnc[nH]1	–	–	–	·	–	–
CC(=O)OCC1=C(C(=O)O)N2C(=O)C(NC(=O)CCCC(N)C(=O)O)C2SC1 (centres undefined)	–	·	–[2.33 µM]	·	·	·
Cc1cc(/C=C2\C(=O)NC(=O)N(Cc3ccccc3)C2=O)c(C)n1C1CC1	–	–	·	–	–	?
CN1CC(C(=O)c2cccs2)C(c2ccc(Cl)cc2)C1 (centres undefined)	–	–	–	·	–	–
CC1=CC2/C=C(\C)CCC(O)C(O)/C=C/C(=O)C23C(=O)NC(CC(C)C)C3C1C (centres undefined)	16µM	–	?	–	–	–
COc1ccc2[nH]cc(CCNCc3cccnc3)c2c1	–	–	·	–	?	–
COc1cc(CNCCc2ccc3c(c2)OCO3)cc(OC)c1OC	–	?	5µM	–	56µM	0.79µM
OCCN(CCO)CCO	–	·	–	·	·	·
COc1ccc(CC2NC[C@H](O)[C@H]2OC(C)=O)cc1 (some centres undefined)	–	·	–[2.33 µM]	·	·	·
COc1cccc(N2C(=O)NC(=O)C3(Cc4cc(C)ccc4N(C)C3)C2=O)c1 (centres undefined)	–	–	2.8µM	–	–	?
Cc1cc(C(=O)C[N+]23CCN(CC2)CC3)c(C)n1-c1ccc(Br)cc1	–	–	?	·	79µM	–
COc1ccc2c3c1OC1C(O)C=CC4C(C2)[N+](C)(C)CCC341 (centres undefined)	?	?	7.94µM	·	22.4µM	15.8µM
C[C@]12CC[C@@H]3[C@@H](CCC4=CC(=O)CC[C@@H]43)[C@@H]1CC[C@@H]2OC(=O)CCc1ccccc1	?	·	–	·	·	·
Cc1cc2ccccc2n1CCNC(=O)COc1ccccc1	–	?	50.1µM	–	?	20µM
OC(COCc1ccc(Cl)cc1)CN1CC=C(c2ccccc2)CC1 (centres undefined)	?	?	?	–	50µM	1.1µM!
CC(Cc1ccc(C(C)(C)C)cc1)CN1CC(C)OC(C)C1 (centres undefined)	–	·	·	·	·	·
COc1cccc(CN2CCN(Cc3cccc(F)c3)CC2)c1	?	?	·	–	35µM	7.9µM
CCn1c(O)c(/C=N/NC(=O)c2ccccc2)c(=O)[nH]c1=S	–	–	–	·	40µM	56µM
CCCCCCC(=O)N/N=C/c1c(O)n(C2CC2)c(=S)[nH]c1=O	–	–	–	–	?	–
Cc1cc(OCC(=O)N2CCCN(C)CC2)ccc1Cl	–	–	–	·	–	–
COc1cc(CN2C(=O)NC(=O)C3(Cc4cc(C)ccc4N(C)C3)C2=O)cc(OC)c1 (centres undefined)	?	–	?	·	–	–
C[Se]C[C@H](N)C(=O)O	·	·	0.63µM	·	·	·
